Data reported in PubChem BioAssay (NCI).
The panel holds about 83,000 compounds, 20% with a hit somewhere; the sample as a whole holds those more often.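 Testing used 96-well plates and a 48-hour single-concentration exposure. Example: -40 means 40% of the starting cells died.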 Active and inactive are the calls of the source. How the source made its calls: active means growth percent below 10; inactive means the rest.

Key:
Assay in all cases: NCI-60 one-dose screen, 48 h (100 = growth as untreated, 0 = no growth, -100 = all killed)
HT29 colon = settings: 10 µM unless noted
SNB-75 CNS = settings: 10 µM unless noted
SNB-19 CNS = settings: 10 µM unless noted
U251 CNS = settings: 10 µM unless noted
PC-3 prostate = settings: 10 µM unless noted
SK-MEL-5 melanoma = settings: 10 µM unless noted
UACC-62 melanoma = settings: 10 µM unless noted
LOX IMVI melanoma = settings: 10 µM unless noted
SK-MEL-28 melanoma = settings: 10 µM
SK-MEL-2 melanoma = settings: 10 µM unless noted

Measured: growth

COc1cc(C#N)cc2[nH]c(=O)oc12
inactive: HT29 colon 106% | SNB-75 CNS 71.9% | SNB-19 CNS 106% | U251 CNS 92.4% | PC-3 prostate 102% | SK-MEL-5 melanoma 96.7% | UACC-62 melanoma 113% | LOX IMVI melanoma 111% | SK-MEL-28 melanoma 107% | SK-MEL-2 melanoma 106%

O=C(Nc1ccc(Cl)cc1)c1cc2ccccc2cc1OP(=O)(O)O
inactive: HT29 colon 103% | SNB-75 CNS 24.2% | SNB-19 CNS 21.6% | U251 CNS 18.8% | PC-3 prostate 24.6% | UACC-62 melanoma 35.4% | LOX IMVI melanoma 22.9% | SK-MEL-28 melanoma 35.9%
active: SK-MEL-5 melanoma 3.56% | SK-MEL-2 melanoma 7.63%

CCCCCCc1cc2cc(-c3csc(/C=C/c4ccccc4)n3)c(=O)oc2cc1O
inactive: SNB-19 CNS 55.3% | PC-3 prostate 25.1%
active: HT29 colon -37.8% | SNB-75 CNS 3.13% | U251 CNS 0.326% | SK-MEL-5 melanoma -93.6% | UACC-62 melanoma -68.3% | LOX IMVI melanoma -47.1% | SK-MEL-28 melanoma -96.1% | SK-MEL-2 melanoma -71.5%

O=S(=O)(c1ccccc1)n1cc2c(c1-c1ccccc1)CCc1sc(Nc3ccccc3)nc1-2
inactive: HT29 colon 93% | SNB-75 CNS 93% | SNB-19 CNS 95.2% | U251 CNS 78.5% | PC-3 prostate 69.8% | SK-MEL-5 melanoma 88.3% | UACC-62 melanoma 78.4% | LOX IMVI melanoma 77.8% | SK-MEL-28 melanoma 106% | SK-MEL-2 melanoma 93.4%

O=c1oc2ccc(-c3ccc(F)cc3F)cc2c(=O)n1-c1ccc(Cl)c(C(F)(F)F)c1
inactive: HT29 colon 53.1% | SNB-19 CNS 33.9% | LOX IMVI melanoma 32.1% | SK-MEL-28 melanoma 20.3%
active: SNB-75 CNS 6.37% | U251 CNS 6.46% | PC-3 prostate 5.88% | SK-MEL-5 melanoma -69.6% | UACC-62 melanoma 0.294% | SK-MEL-2 melanoma -18.1%

O=C(/C=C/c1ccc(Cl)cc1)c1ccc(Nc2nc(NCCO)nc(Nc3ccc(Cl)cc3)n2)cc1
inactive: HT29 colon 30.5% | SNB-75 CNS 47.5% | SNB-19 CNS 77.6% | U251 CNS 21.8% | PC-3 prostate 53.1% | SK-MEL-5 melanoma 81.5% | UACC-62 melanoma 60.7% | LOX IMVI melanoma 37.2% | SK-MEL-28 melanoma 78.1% | SK-MEL-2 melanoma 96%

O=C(Nc1ccc(N2CCNCC2)cn1)c1[nH]ncc1Nc1ncnc2sccc12
inactive: SNB-75 CNS 59.5% | SNB-19 CNS 48.7% | PC-3 prostate 23.7% | SK-MEL-5 melanoma 58.2% | UACC-62 melanoma 74.7% | SK-MEL-2 melanoma 85.7%
active: HT29 colon 2.95% | U251 CNS -51.1% | LOX IMVI melanoma -75.1% | SK-MEL-28 melanoma -81.4%

COc1ccc(Cn2cc(Cn3cc(C=C4C(=O)NC(=O)NC4=O)c4ccccc43)nn2)cc1
inactive: HT29 colon 117% | SNB-75 CNS 78.1% | SNB-19 CNS 90.4% | U251 CNS 92.3% | PC-3 prostate 84.8% | SK-MEL-5 melanoma 60.7% | UACC-62 melanoma 64.6% | LOX IMVI melanoma 79.4% | SK-MEL-28 melanoma 102% | SK-MEL-2 melanoma 85.8%

COc1cc(CNC(=O)Cc2ccccc2)ccc1OCc1cn(-c2ccc(F)cc2)nn1
inactive: HT29 colon 111% | SNB-75 CNS 91.7% | SNB-19 CNS 103% | U251 CNS 97.3% | PC-3 prostate 98.5% | SK-MEL-5 melanoma 89.1% | UACC-62 melanoma 85.3% | LOX IMVI melanoma 99.6% | SK-MEL-28 melanoma 103% | SK-MEL-2 melanoma 101%

O=NN(Cc1cccnc1)C(=O)NC1CCCCC1
inactive: HT29 colon 103% | SNB-75 CNS 84.7% | SNB-19 CNS 102% | U251 CNS 97.4% | PC-3 prostate 98.7% | SK-MEL-5 melanoma 102% | UACC-62 melanoma 110% | LOX IMVI melanoma 103% | SK-MEL-28 melanoma 104% | SK-MEL-2 melanoma 119%

Nc1nc(N)c2c(n1)NC1(C=C(O)c3ccccc31)C1=C(N2)c2ccccc2C1=O (stereo not given)
inactive: HT29 colon 125% | SNB-75 CNS 169% | SNB-19 CNS 103% | U251 CNS 103% | PC-3 prostate 107% | SK-MEL-5 melanoma 108% | UACC-62 melanoma 110% | LOX IMVI melanoma 94.3% | SK-MEL-28 melanoma 108% | SK-MEL-2 melanoma 112%

COC(=O)/C(CCC=C(C)C)=C1\[C@@H](OC(C)=O)C[C@@]2(C)[C@H]1C[C@@H](O)[C@H]1[C@@]3(C)CC[C@H](NCCO)[C@@H](C)[C@@H]3CC[C@@]12C
inactive: HT29 colon 104% | SNB-75 CNS 100% | SNB-19 CNS 98.4% | U251 CNS 103% | PC-3 prostate 102% | SK-MEL-5 melanoma 102% | UACC-62 melanoma 98% | LOX IMVI melanoma 94.2% | SK-MEL-28 melanoma 106% | SK-MEL-2 melanoma 109%

COc1ccc(/C(C#N)=C/c2nc3c(N4CCOCC4)nc(Cl)nc3n2C)cc1OC
inactive: SNB-19 CNS 23.5% | U251 CNS 12.5% | SK-MEL-28 melanoma 15.1% | SK-MEL-2 melanoma 42.7%
active: HT29 colon 3.73% | SNB-75 CNS -7.9% | PC-3 prostate 9.66% | SK-MEL-5 melanoma -50.5% | UACC-62 melanoma -5.32% | LOX IMVI melanoma -71%
